Measured values from PubChem BioAssay (NCI).
Compounds without any hit were thinned out: in the full panel of roughly 83,000, 20% have a hit.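 Percent growth is the endpoint: 0 to 100 indicates growth inhibition (40 means 60% inhibition), 0 means no net growth, and negative values indicate cell death.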 Unmarked numbers belong to inactive results. Activity calls are given as the source filed them. Rule for the calls: active = growth percent below 10; inactive = the rest.

What was measured:
Test in all cases: NCI-60 one-dose screen, 48 h (100 = growth as untreated, 0 = no growth, -100 = all killed)
Settings in all cases: 10 µM unless noted
DU-145 prostate = test system: DU-145 prostate
K-562 leukemia = test system: K-562 leukemia
MALME-3M melanoma = test system: MALME-3M melanoma
MDA-MB-231 breast = test system: MDA-MB-231 breast
RXF 393 renal = test system: RXF 393 renal
SF-268 CNS = test system: SF-268 CNS
SF-295 CNS = test system: SF-295 CNS
SF-539 CNS = test system: SF-539 CNS
M14 melanoma = test system: M14 melanoma
UACC-257 melanoma = test system: UACC-257 melanoma

SMILES	growth (DU-145 prostate)	growth (K-562 leukemia)	growth (MALME-3M melanoma)	growth (MDA-MB-231 breast)	growth (RXF 393 renal)	growth (SF-268 CNS)	growth (SF-295 CNS)	growth (SF-539 CNS)	growth (M14 melanoma)	growth (UACC-257 melanoma)
COc1ccc(Nc2c3ccccc3nc3ccccc23)cc1	21.5%	12.4%	42.3%	55.3%	28.1%	35.9%	15.9%	23.3%	48%	–
CCCCN(CCCC)c1ccc(C(=O)O)cc1	101%	107%	74%	120%	105%	101%	97.7%	109%	103%	–
O=C(NC(=S)NNC(=S)NNc1ccccc1)c1ccccc1	98%	9.51% (active)	25.5%	78.2%	62.8%	59.5%	6.98% (active)	25.5%	71.7%	–
COc1cc(OC)c(/C=C/c2ccc3ccccc3[n+]2C)c(OC)c1	22.3%	9.98% (active)	3.03% (active)	28.2%	34.5%	18%	-32.7% (active)	-23.7% (active)	15.9%	–
C=CCNCCC#N	113%	109%	114%	119%	109%	112%	–	107%	101%	111%
CCOc1ccc(Br)cc1/C=C(\C#N)c1ccc([N+](=O)[O-])cc1	80.4%	80.6%	62.2%	61.2%	66.7%	60.9%	76.5%	81.1%	101%	–
NCCCOc1cc(Cl)ccc1NC(=O)c1cc2ccccc2cc1OCCCN	-90% (active)	0.57% (active)	-4.21% (active)	-65% (active)	-5.16% (active)	-73.6% (active)	-62% (active)	-88.8% (active)	-88.5% (active)	–
OCCN1CCN(CC/C=C2/c3ccccc3Sc3ccc(C(F)(F)F)cc32)CC1	82.7%	6.74% (active)	69%	80.7%	59.6%	70.7%	88.7%	87.6%	58.5%	–
CC#Cc1nc(Nc2cc(C)[nH]n2)c2ccccc2n1	-4.22% [100 µM] (active)	9.48% [100 µM] (active)	-45.3% [100 µM] (active)	-34.5% [100 µM] (active)	-51% [100 µM] (active)	-72.5% [100 µM] (active)	–	1.15% [100 µM] (active)	-27.3% [100 µM] (active)	-19.9% [100 µM] (active)
COC(=O)CC(=O)C(=O)OC	108%	101%	107%	115%	104%	97.4%	–	102%	100%	102%
COc1ccc2cc(C(C)C(=O)Nc3ccc(S(=O)(=O)Nc4cc(C)on4)cc3)ccc2c1 (centres undefined)	115%	95%	115%	117%	92%	100%	105%	97.4%	103%	–
COC(=O)c1c[n+]([O-])ccc1OC	114%	71.1%	92.1%	99.4%	108%	116%	88.1%	122%	104%	–
CCCCCCCCCC(C)NC(=O)CCl (centres undefined)	102%	97.3%	93.8%	93%	101%	95.1%	99.8%	99.9%	107%	–
CC(C)C(=O)c1ccc(Cl)s1	106%	91.5%	82.8%	105%	105%	102%	99.3%	107%	101%	–
CCOC(=O)CNS(=O)(=O)CC(=O)c1ccccc1	117%	86.8%	83%	97.3%	117%	124%	118%	–	93.4%	132%
CCOC(=O)c1csc(-c2ccc(COC(=O)c3ccccc3)o2)n1	130%	102%	95.8%	107%	106%	118%	84.4%	107%	106%	–
CC(C)(C)c1cc(C[P+](c2ccc(Cl)cc2)(c2ccc(Cl)cc2)c2ccc(Cl)cc2)cc(C(C)(C)C)c1O	108%	32.4%	37.4%	102%	68%	99.1%	91.9%	105%	106%	–
CCCCCCCCCCCCCCCCCCOP(=O)(O)O	116%	110%	112%	96.6%	114%	109%	–	104%	99.4%	113%
C[n+]1c2ccccc2c(Nc2ccc(NS(=O)(=O)CCCCN=C(N)N)cc2)c2ccc(N)cc21	23.7%	41%	32.6%	93.9%	71%	39.7%	5.07% (active)	43%	53.2%	–
NC(N)=N/N=C/c1cccc(Br)c1	118%	93.6%	100%	105%	95.8%	–	99.3%	101%	92.8%	106%
O=C(/C=C/c1ccc(Cl)cc1)c1ccc(Cl)cc1	101%	73.9%	91.8%	118%	96%	98.3%	–	104%	100%	103%
O=C1C=C(OCC=C(C(F)(F)F)C(F)(F)F)c2ccccc2C1=O	-15% (active)	-15.5% (active)	-34.8% (active)	7.59% (active)	-82.5% (active)	0.611% (active)	–	–	26%	45.8%
CCOC(=O)C1CCCN1C(=O)C1(NC(C)=O)CCCC1 (centres undefined)	103%	110%	96.7%	121%	110%	–	104%	95.8%	95.2%	102%
O=c1[nH]c(=S)[nH]c(O)c1/C=C1\C=Nc2ccccc21	108%	99.4%	99.5%	64.5%	–	70%	43%	94.2%	92.3%	80.5%
N=C(N)N=Nc1ccc(NN=C(N)N)c2ccccc12	113%	103%	146%	101%	142%	–	106%	–	75.9%	105%
CSCc1ncc(-c2ccc(C(F)(F)F)cc2)c(NC2CCCCCC2)n1	71.4% [25 µM]	29.3% [25 µM]	68.8% [25 µM]	56.2% [25 µM]	75.4% [25 µM]	75.5% [25 µM]	–	93.8% [25 µM]	67.4% [25 µM]	74.1% [25 µM]
COC(=O)[C@H](Cc1cn(C)cn1)NC(=O)[C@H](CC(=O)OCc1ccccc1)NC(=O)Nc1cc(C(F)(F)F)cc(C(F)(F)F)c1	-94.5% [100 µM] (active)	-60.2% [100 µM] (active)	-94.4% [100 µM] (active)	-93% [100 µM] (active)	-81.8% [100 µM] (active)	-91.4% [100 µM] (active)	–	-94.6% [100 µM] (active)	-93.6% [100 µM] (active)	-94.9% [100 µM] (active)
CCn1cnc(C[C@H](NC(=O)[C@@H](NC(=O)Nc2cc(C(F)(F)F)cc(C(F)(F)F)c2)C(C)C)C(=O)OC)c1	-81.2% [100 µM] (active)	-57.3% [100 µM] (active)	-90.5% [100 µM] (active)	-94.2% [100 µM] (active)	-86.2% [100 µM] (active)	-68.4% [100 µM] (active)	–	-96.3% [100 µM] (active)	-93.8% [100 µM] (active)	-95.1% [100 µM] (active)
CC(=O)C(CO)C(=O)Nc1ccccc1 (centres undefined)	112%	102%	109%	102%	–	107%	107%	95.4%	99.5%	85.7%
